# Laboratory results published in the supplement of paper PMC6522484.
# ± gives the standard deviation of the averaged measurements.
# Columns and labels:
# DLD1 [1] = assay: cell viability (CellTiter-Glo) relative to plate median (fraction of plate median); higher = more viable cells; conditions: 5 µM; treatment time 24 h; reporter: 7TFP
# Procedure, shortened: (§1)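 Each entry is a luminescence signal normalised to the plate median, averaged over independent replicates. The replicate count was two, and the cells were colorectal cancer lines with stable lentiviral TCF/Wnt firefly luciferase reporters exposed to library compounds at a final 5 µM for 24 h. Firefly luciferase and CellTiterGlo were measured on parallel plates.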
# HCT116 [2] = assay: as above; conditions: 5 µM; treatment time 24 h; reporter: TCF4/Wnt
# Procedure, shortened: as §1
# SW480 [3] = assay: as above; conditions: 5 µM; treatment time 24 h; reporter: 7TFP
# Procedure, shortened: as §1
# DLD1 [4] = assay: TCF/Wnt firefly luciferase reporter signal relative to plate median (fraction of plate median); higher = higher Wnt reporter signal; conditions: 5 µM; treatment time 24 h; reporter: 7TFP
# Procedure, shortened: as §1
# SW480 [5] = assay: as above; conditions: 5 µM; treatment time 24 h; reporter: 7TFP
# Procedure, shortened: as §1
# DLD1 [6] = assay: cell viability (CellTiter-Glo) relative to plate median (fraction of plate median); higher = more viable cells; conditions: 10 µM, treatment time 24 h
# Procedure, shortened: (§2)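 Colorectal cancer cell lines carrying stably transduced lentiviral TCF/Wnt firefly luciferase reporters (7TFP or TCF4/Wnt) were plated in 384-well plates and treated 24 h later with kinase inhibitor library compounds at a final 10 µM for 24 h. Firefly luciferase or CellTiterGlo luminescence was read on parallel plates with a Tecan F500 reader. Signals were normalised per well to the plate median in webcellHTS2 (additive, no log transformation), and values are the mean of two independent replicates.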
# HCT116 [7] = assay: as above; conditions: 10 µM; treatment time 24 h; reporter: TCF4/Wnt
# Procedure, shortened: as §2
# SW480 [8] = assay: as above; conditions: 10 µM; treatment time 24 h; reporter: 7TFP
# Procedure, shortened: as §2
# DLD1 [9] = assay: TCF/Wnt firefly luciferase reporter signal relative to plate median (fraction of plate median); higher = higher Wnt reporter signal; conditions: 10 µM, treatment time 24 h
# Procedure, shortened: as §2
# HCT116 [10] = assay: as above; conditions: 10 µM; treatment time 24 h; reporter: TCF4/Wnt
# Procedure, shortened: as §2
# SW480 [11] = assay: as above; conditions: 10 µM; treatment time 24 h; reporter: 7TFP
# Procedure, shortened: as §2
smiles,measurement,setting,value
Nc1ccc(C(=O)NCC(=O)O)cc1,cell viability,DLD1 [1],0.988 ± 0.059
same,cell viability,HCT116 [2],0.962 ± 0.069
same,cell viability,SW480 [3],0.98 ± 0.057
same,TCF/Wnt firefly luciferase reporter signal,DLD1 [4],0.998 ± 0.088
same,TCF/Wnt firefly luciferase reporter signal,SW480 [5],0.984 ± 0.12
CCC(=O)OCC(=O)[C@@]1(OC(=O)CC)[C@@H](C)C[C@H]2[C@@H]3CCC4=CC(=O)C=C[C@]4(C)[C@@]3(F)[C@@H](O)C[C@@]21C,cell viability,DLD1 [1],1.015 ± 0.0071
same,cell viability,HCT116 [2],1.03 ± 0.073
same,cell viability,SW480 [3],0.963 ± 0.018
same,TCF/Wnt firefly luciferase reporter signal,DLD1 [4],0.876 ± 0.12
same,TCF/Wnt firefly luciferase reporter signal,SW480 [5],0.941 ± 0.014
CCCCC(=O)Oc1ccccc1C(=O)O,cell viability,DLD1 [1],0.984 ± 0.013
same,cell viability,HCT116 [2],0.98 ± 0.042
same,cell viability,SW480 [3],0.988 ± 0.018
same,TCF/Wnt firefly luciferase reporter signal,DLD1 [4],1 ± 0.052
same,TCF/Wnt firefly luciferase reporter signal,SW480 [5],1 ± 0.2
Clc1ccc2c(c1)CCc1cccnc1C2=C1CCNCC1,cell viability,DLD1 [1],0.992 ± 0.011
same,cell viability,HCT116 [2],1.07 ± 0.021
same,cell viability,SW480 [3],0.97 ± 0.021
same,TCF/Wnt firefly luciferase reporter signal,DLD1 [4],1 ± 0.015
same,TCF/Wnt firefly luciferase reporter signal,SW480 [5],1.12 ± 0.014
CC(CCC(=O)O)[C@H]1CCC2C3C[C@H](O)[C@@H]4C[C@H](O)CC[C@]4(C)C3CC[C@@]21C (stereo partly drawn) [alpha-HYDROXYDEOXYCHOLIC ACID],cell viability,DLD1 [1],1.04 ± 0.13
same,cell viability,HCT116 [2],1.1 ± 0.078
same,cell viability,SW480 [3],1.06 ± 0.014
same,TCF/Wnt firefly luciferase reporter signal,DLD1 [4],0.947 ± 0.1
same,TCF/Wnt firefly luciferase reporter signal,SW480 [5],0.974 ± 0.052
Cc1cc(NC(=O)C2=C(O)c3ccccc3S(=O)(=O)N2C)no1,cell viability,DLD1 [1],1.04 ± 0.064
same,cell viability,HCT116 [2],0.88 ± 0.036
same,cell viability,SW480 [3],1.004 ± 0.0085
same,TCF/Wnt firefly luciferase reporter signal,DLD1 [4],0.945 ± 0.15
same,TCF/Wnt firefly luciferase reporter signal,SW480 [5],0.993 ± 0.18
COc1c2ccoc2c(OC)c2oc(=O)ccc12,cell viability,DLD1 [1],0.95 ± 0.0099
same,cell viability,HCT116 [2],0.966 ± 0.16
same,cell viability,SW480 [3],1.07 ± 0.028
same,TCF/Wnt firefly luciferase reporter signal,DLD1 [4],0.982 ± 0.11
same,TCF/Wnt firefly luciferase reporter signal,SW480 [5],0.927 ± 0.017
CN1C2CCC1CC(OC(=O)C(O)c1ccccc1)C2 (stereo not drawn),TCF/Wnt firefly luciferase reporter signal,DLD1 [4],1.05 ± 0.042
same,TCF/Wnt firefly luciferase reporter signal,SW480 [5],1.12 ± 0.021
CC1(C)CC[C@]2(C(=O)O)CC[C@]3(C)C(=CCC4[C@@]5(C)CC[C@@H](O)C(C)(C)C5CC[C@]43C)C2C1 (stereo partly drawn),cell viability,DLD1 [1],0.967 ± 0.032
same,cell viability,HCT116 [2],1.11 ± 0.092
same,cell viability,SW480 [3],1.08 ± 0.014
same,TCF/Wnt firefly luciferase reporter signal,DLD1 [4],0.955 ± 0.093
same,TCF/Wnt firefly luciferase reporter signal,SW480 [5],0.9805 ± 0.005
COc1cc2ncnc(Nc3cccc(Br)c3)c2cc1OC,cell viability,DLD1 [6]; reporter: 7TFP,1.15 ± 0.15
same,cell viability,DLD1 [6]; reporter: TCF4/Wnt,1.07 ± 0.064
same,cell viability,HCT116 [7],1.06 ± 0.086
same,cell viability,SW480 [8],1.03 ± 0.071
same,TCF/Wnt firefly luciferase reporter signal,DLD1 [9]; reporter: 7TFP,0.631 ± 0.37
same,TCF/Wnt firefly luciferase reporter signal,DLD1 [9]; reporter: TCF4/Wnt,0.58 ± 0.13
same,TCF/Wnt firefly luciferase reporter signal,HCT116 [10],0.911 ± 0.11
same,TCF/Wnt firefly luciferase reporter signal,SW480 [11],0.838 ± 0.09
COc1ccc(-c2ccc3ncc4c(c3c2)n(-c2ccc(N3CCNCC3)c(C(F)(F)F)c2)c(=O)n4C)cn1,cell viability,DLD1 [6]; reporter: 7TFP,0.0998 ± 0.065
same,cell viability,DLD1 [6]; reporter: TCF4/Wnt,0.116 ± 0.084
same,cell viability,HCT116 [7],0.0311 ± 0.011
same,cell viability,SW480 [8],0.273 ± 0.18
same,TCF/Wnt firefly luciferase reporter signal,DLD1 [9]; reporter: 7TFP,0.0479 ± 0.0086
same,TCF/Wnt firefly luciferase reporter signal,DLD1 [9]; reporter: TCF4/Wnt,0.0791 ± 0.014
same,TCF/Wnt firefly luciferase reporter signal,HCT116 [10],0.0387 ± 0.017
same,TCF/Wnt firefly luciferase reporter signal,SW480 [11],0.148 ± 0.14
C[C@@H]1C[C@H]2[C@@H]3CCC4=CC(=O)C=C[C@]4(C)[C@@]3(F)[C@@H](O)C[C@]2(C)[C@@]1(O)C(=O)COP(=O)(O)O,cell viability,DLD1 [1],1.03 ± 0.052
same,cell viability,HCT116 [2],1.02 ± 0.075
same,cell viability,SW480 [3],1.01 ± 0.093
same,TCF/Wnt firefly luciferase reporter signal,DLD1 [4],0.954 ± 0.065
same,TCF/Wnt firefly luciferase reporter signal,SW480 [5],0.906 ± 0.0014
CC(=O)Oc1ccc2c(c1C(C)C)CCC1C(C)(C)CCC[C@]21C (stereo partly drawn),cell viability,DLD1 [1],1.18 ± 0.22
same,cell viability,HCT116 [2],1.15 ± 0.071
same,cell viability,SW480 [3],1.05 ± 0.05
same,TCF/Wnt firefly luciferase reporter signal,DLD1 [4],0.98 ± 0.11
same,TCF/Wnt firefly luciferase reporter signal,SW480 [5],0.962 ± 0.047
Cn1cnc2c1c(=O)[nH]c(=O)n2C,cell viability,DLD1 [1],1.04 ± 0.028
same,cell viability,HCT116 [2],1.16 ± 0.092
same,cell viability,SW480 [3],1.03 ± 0.035
same,TCF/Wnt firefly luciferase reporter signal,DLD1 [4],1.17
same,TCF/Wnt firefly luciferase reporter signal,SW480 [5],1.09 ± 0.028
